Measurements as given in ChEMBL document CHEMBL3433997, “St. Jude Leishmania screening dataset” (2016).

Assays:
Assay type in all cases: functional
[1] = target: Solute carrier family 2, facilitated glucose transporter member 1 (Homo sapiens) (UniProt P11166); test: ST_JUDE_LEISH: Cytotoxicity at 2uM final concentration against transgenic Leishmania Mexicana promastigotes LmGLUT1 that are glucose transport deficient and complemented with the human glucose transporter GLUT1. Activity is measured by DNA content using SYBR green in vitro
[2] = target: Hexose transporter 1 (Plasmodium falciparum) (UniProt O97467); test: ST_JUDE_LEISH: Cytotoxicity at 2uM final concentration against transgenic Leishmania Mexicana promastigotes LmPfHT that are glucose transport deficient and complemented with the Plasmodium falciparum hexose transporter. Activity is measured by DNA content using SYBR green in vitro
[3] = target: Glucose transporter (Leishmania mexicana) (UniProt O61059); test: ST_JUDE_LEISH: Cytotoxicity at 2uM final concentration against transgenic Leishmania Mexicana promastigotes LmGT2 that are glucose transport deficient and complemented with the L. Mexicana glucose transporter 2. Activity is measured by DNA content using SYBR green in vitro

Chain of Solute carrier family 2, facilitated glucose transporter member 1 (Homo sapiens) (P11166 whole entry): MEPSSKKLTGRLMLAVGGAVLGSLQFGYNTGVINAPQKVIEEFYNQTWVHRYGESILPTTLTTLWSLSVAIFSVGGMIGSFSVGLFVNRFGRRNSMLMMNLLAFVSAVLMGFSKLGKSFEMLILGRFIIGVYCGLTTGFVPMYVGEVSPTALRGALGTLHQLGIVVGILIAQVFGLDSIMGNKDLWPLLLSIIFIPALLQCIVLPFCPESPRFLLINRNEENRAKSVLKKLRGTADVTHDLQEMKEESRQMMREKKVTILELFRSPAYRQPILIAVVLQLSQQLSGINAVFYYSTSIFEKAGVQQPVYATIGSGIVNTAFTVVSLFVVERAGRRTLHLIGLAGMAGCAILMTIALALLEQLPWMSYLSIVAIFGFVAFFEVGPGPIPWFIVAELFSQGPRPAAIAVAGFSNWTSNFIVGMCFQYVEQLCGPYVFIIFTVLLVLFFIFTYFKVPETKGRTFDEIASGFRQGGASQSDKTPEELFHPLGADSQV

Compound | inhibition [1] [%] | inhibition [2] [%] | inhibition [3] [%]
NS(=O)(=O)c1ccc(CNC(=O)c2cnc3c(O)cccc3c2Nc2cccc(NC(=O)c3ccc(Cl)c(Cl)c3)c2)cc1 | 5.22 | 5.59 | 5.34
CN1CCN(c2ccnc3ccc(NC(=O)Nc4c(Cl)cccc4Cl)cc23)CC1 | -2.39 | -2.3 | -1.19
COc1ccc(NC(=O)CSc2nc(-c3ccccc3Cl)ns2)cc1 | 1.15 | -1.47 | -2.13
COc1ccc(CN2C(=S)N(Cc3ccccc3)C(=O)C2CC(=O)Nc2ccccc2)cc1OC (stereo not given) | 0.79 | -0.87 | -2.09
CCCCCCNC[C@@H](O)[C@H](Cc1ccccc1)NC(=O)c1cc(NCC)cc(N2CCCCS2(=O)=O)c1 | 1.43 | 1.73 | 5.06
Cc1nc(N)nc(N)c1-c1ccc2ccccc2c1 | -1.96 | -1.02 | -2.1
Oc1ccc2ccccc2c1C=NNc1nc(=Nc2ccccc2)nc(N2CCOCC2)[nH]1 | 4.21 | 3.72 | 0.2
O=C(C=Cc1ccc(Cl)c(Cl)c1)NCCCCCN1CCC(c2n[nH]c3ccccc23)CC1 | 1.5 | 2.15 | 1.44
CN(C(=O)C1(c2ccc(Cl)cc2)CC1)C1CCN(CCCCCNC(=O)/C=C/c2ccc(Cl)c(Cl)c2)CC1 | 0.14 | -0.37 | 4.56
Cc1cccc(CC(=N)NCCCCCCNC(=N)Cc2cccc(C)c2)c1 | 0.27 | 0.31 | -2.06
COc1cc2nccc(Nc3ccc(NC(=O)c4ccc(C)cc4)c(O)c3)c2cc1OC | 6.88 | 9.16 | 2.92
Clc1ccc(OC2CCC(Cn3ccnc3)(c3ccc(Cl)cc3Cl)CC2)c(Cl)c1 (stereo not given) | 6.14 | 3.28 | -0.14
Cc1cc(NCCC(=O)Nc2ccccc2)nc(NCc2ccccc2C)n1 | 11 | 10.5 | 7.37
FC(F)(F)c1ccc(/C=C/c2cncnc2Nc2ccc3[nH]c(Cc4ccccc4)nc3c2)cc1 | 4.97 | 6.03 | 3.94
C[C@H](NC(=O)C1CCCC1)C(=O)Nc1ccc(-c2ccc(-c3nc4cc(C(F)(F)F)ccc4[nH]3)cc2)cc1 | 2.17 | 0.76 | -1.28
CN(C)c1cccc2c(S(=O)(=O)Nc3cccc(CCN4CCC(N5CCCCC5)CC4)c3)cccc12 | 0.3 | -3.51 | -0.34
NC1CCN(c2nc(NCCCc3ccc(O)cc3)nc(NCc3ccccc3-c3ccc(C(F)(F)F)cc3)n2)CC1 | 1.49 | 2.87 | 3.83
Cc1cc(NC(=O)NCCN2CCC(NC(=O)c3ccc(Cl)cc3)CC2)c2ccccc2n1 | 1.7 | 1.76 | 2.94
CN(C)CCOc1cc(NC(=O)Nc2ccc(-c3ccncc3)c(C(F)(F)F)c2)ccc1Cl | 9.9 | 9.02 | 9.08
Nc1nc2c(ncn2OC[C@H](CO)OCP(=O)(O)O)c(=O)[nH]1 | 0.43 | -1.69 | -1.85
CCc1ccc(C(=O)Nc2cccc(CN3CCCN(Cc4ccc(O)cc4)CC3)c2)cc1 | 2.88 | -2.75 | 3.01
CC(C)CCN(Cc1cncn1Cc1cccc(Cl)c1)C(=O)c1cncc(-c2ccccc2)c1 | 5.13 | 6 | 5.78
CC(C)(CNC(=O)C1CCN(CCOc2ccc(Cl)cc2)CC1)c1nc(-c2ccc(Cl)c(O)c2)c(-c2ccncc2)[nH]1 | 0.46 | 1.55 | -0.21
CC(C)CCn1c(Sc2ccc(C#N)c([N+](=O)[O-])c2)nnc1-c1ccccc1Cl | 4.86 | 3.76 | 1.46

Compound | inhibition [1] [%] | inhibition [2] [%] | inhibition [3] [%]
CC(C)c1ccc(NC(=O)c2ccc(CN3CCCN(Cc4cccc(Cl)c4)CC3)cc2)cc1 | 0.69 | 1.46 | 1.59
COc1ccc(CCN2CCC(NCc3cccc(N(C)C)c3)CC2)cc1 | -2.94 | 2.54 | -1.51
O=C(/C=C/c1ccc(Cl)c(Cl)c1)NCCCCCN1CCC(NC(=O)NCCc2ccccc2)CC1 | 1.48 | 1.69 | -3.26
COC(=O)c1c(C#N)c(OC)cc(O)c1CSC[C@@H](CN1CCCCC1)Nc1nc(-c2ccc([N+](=O)[O-])cc2)cs1 | -0.16 | -0.29 | 0.57
CN(C)CCN(C)Cc1ccc(-c2ccc3c(Nc4ccc(Oc5ccccc5)cc4)ccnc3c2)o1 | 0.78 | 2.26 | 2.63
CC1(C)NC(N)=NC(=N)N1OCc1ccc(-c2ccccc2)cc1 | 6.01 | 5.93 | 3.79
Fc1ccc2c(NN=Cc3ccccc3)ccnc2c1 | 2.29 | 1.07 | -1.55
CC(C)COc1ccc(Cl)cc1Cc1ccc(-c2nc3cnc4ccccc4c3[nH]2)o1 | 3.89 | 2.77 | 2
CCN(CC)CCN(Cc1ccc(-c2ccc(C(F)(F)F)cc2)cc1)C(=O)Cn1c(CCc2cc(F)ccc2F)nc(=O)c2ccccc21 | 1.25 | -1.65 | 1.58
O=c1cc(NCCCNC2CCOc3c(I)cc(Cl)cc32)[nH]c2ccccc12 (stereo not given) | 2.44 | 4.6 | 1.03
Fc1ccc2[nH]c(-c3ccc(-c4ccc(CNCCc5cccnc5)cc4)s3)nc2c1 | 6.23 | 3.19 | 3.21
COc1cc2nc(N[C@@H](CO)c3ccccc3)nc(NCc3ccccc3)c2cc1OC | 1.12 | 2.17 | 1.61
CCCCN(CCCC)/C(=N/c1cccc(Cl)c1Cl)Nc1ccc(C#N)cc1O | 3.21 | 2.13 | -4.06
Cc1cccc2nc(-c3cccc(-c4ccc(NC(=O)NCc5cccc(F)c5)cc4)c3)[nH]c12 | -1.1 | 1.21 | 0.25
CN(C)Cc1ccc2cc(NC(=O)c3ccc(-c4ccc(Cl)cc4)cc3)ccc2n1 | 2.13 | 1.6 | 2.79
CCN1C(=O)N(CCC(C)C)C2(CCN(Cc3ccc(OC)cc3O)CC2)C1=O | 5.4 | 3.01 | 3
CC(C)(C)c1ccc(NC(=O)c2ccc(CN3CCCN(Cc4cccc(F)c4)CC3)cc2)cc1 | 13.7 | 13.3 | 11.8
CN(C(=O)c1ccccc1)C1c2cc(C#N)ccc2OC(C)(C)C1O (stereo not given) | 0.42 | 0.76 | 0.38
COc1cc(C2=NN(S(=O)(=O)c3c(Cl)cc(Cl)cc3Cl)CCCC2)ccc1Cl | 2.1 | 2.71 | 4.36
CCCC(C)Nc1nc(C)cc(N[C@@H](Cc2ccccc2)C(=O)Nc2ccc(OC)cc2)n1 (stereo not given in full) | 4.27 | 5.6 | 0.54
CC(C)(C)c1cc2cc(Nc3ccnc4cc(-c5nccs5)ccc34)ccc2[nH]1 | 6.8 | 7.87 | 5.41
COc1ccc(NC(=O)C2c3ccccc3C(=O)N(C3CCCC3)C2c2cccs2)c(OC)c1 (stereo not given) | 1.15 | -0.63 | -1.93
CN(C)CCNCc1cccc(-c2cccc(-c3nc4ccccc4[nH]3)c2)c1 | 2.56 | 2.66 | 1.85
CC(C)(C)OC(=O)NCc1ccc(Nc2nnc(-c3ccc(OCC(=O)NCc4ccc(C(C)(C)C)cc4)c([N+](=O)[O-])c3)o2)cc1 | 2.12 | 1.65 | -0.53

Compound | inhibition [1] [%] | inhibition [2] [%] | inhibition [3] [%]
CC(C)Sc1nc(-c2ccccc2)nc2c1COC(C)(C)C2 | -2.07 | -2.02 | -4.12
NC(=O)NC(=O)C=Cc1ccco1 | 0.54 | 1.9 | 1.91
O=C(NCC1Cc2cc(Oc3ccccc3)ccc2O1)c1ccc([N+](=O)[O-])o1 (stereo not given) | 7.98 | 10.4 | 3.24
CC[C@]1(C)C[C@@H](NC(=O)NC(=O)c2ccc(OC)cc2)[C@]2(C)[C@H](C)CC[C@]3(CCC(=O)[C@H]32)[C@@H](C)[C@@H]1OC(=O)NC(=O)c1ccc(OC)cc1 | 7.7 | 5.47 | 7.04
O=C(Cn1c(CCc2cccc(F)c2F)cc(=O)c2cccnc21)N(CCn1ccnc1)Cc1ccc(-c2ccc(C(F)(F)F)cc2)cc1 | -0.44 | 1.8 | -1.45
CC(O)C1CCCCN1C(=O)c1cccc(-c2cccc(-c3nc4cc(F)ccc4[nH]3)c2)c1 (stereo not given) | 3.45 | 3.21 | 1.62
NC(=O)c1ccc(NCC(=O)Nc2cccc(-c3cccc(-c4nc5cc(C(F)(F)F)ccc5[nH]4)c3)c2)cc1 | 3.23 | 3.6 | 1.91
CCOC(=O)N1CCN(CCCNc2c3ccc(Cl)cc3nc3ccc(OC)cc23)CC1 | 4.11 | 3.33 | 1.42
CCC(=O)c1ccc(-c2ccc(=O)n(CC(=O)N(CCN(CC)CC)Cc3ccc(-c4ccc(C(F)(F)F)cc4)cc3)n2)cc1 | 0.37 | 1.05 | -1.47
CS(=O)(=O)c1ccc(-c2cncc(Cl)n2)cc1 | 3.73 | 3.42 | 10.2
Clc1ccc2c(NN=Cc3ccccc3)ccnc2c1 | 7.48 | 6.89 | 7.07
COc1ccc(-c2cncc(-c3ccc(OC)c(OC)c3)n2)cc1OC | 2.76 | 2.56 | 3.88
Cn1c(N)c(N=O)c(=O)[nH]c1=O | 1.53 | 0.51 | 1.58
COc1ccccc1Cc1nc2ccccc2nc1SCC(=O)Nc1cccc(C(F)(F)F)c1 | 3.27 | 3.21 | 1.7
Cc1ccc(Nc2nccc(Nc3ccc4c(c3)nc(Nc3cc(C(C)(C)C)on3)n4C)n2)cc1S(C)(=O)=O | 3.26 | 5.38 | -1.41
Cn1nc(-c2cccc(CNC3CCc4ccccc43)c2)c2cnc(NC3CCCC3)nc21 (stereo not given) | 2.84 | 5.46 | 3.3
COc1cc(Cc2cnc(N)nc2N)cc(OCCCCC2NC(=O)NC2=O)c1OC (stereo not given) | 14.8 | 14.5 | 11.6
CCc1cn(C)c2c(N3CCCC3=O)cc(C(=O)N[C@@H](Cc3ccccc3)[C@H](O)CNC3CCCCC3)cc12 | 10.2 | 11 | 11.5
CCCc1ccc(Cc2cnc3nc(N)nc(N)c3c2C)cc1 | 39.1 | 53.8 | 40
O=C(Nc1ccccc1Cl)N(Cc1cc(Cl)cc(Cl)c1)CC(O)COc1ccc(Cl)c(F)c1 (stereo not given) | 2.94 | 2.72 | -2.7
N=C(N)c1ccc(NCc2cccc(C(=O)O)c2)cc1 | 1.02 | 1.06 | 3.66
Cc1cc(=O)[nH]c2cc(Nc3ccnc(Nc4cccc(C(N)=O)c4)n3)ccc12 | 3.02 | 3.83 | 3.24
